The source of these data is PubChem BioAssay.

For test [1], the system named is TRPC4 beta (transient receptor potential cation channel C4), mouse. Kind of test: activators of mouse TRPC4 channel, confirmation, cell-based, Fluo4 calcium, HEK293 TRPC4beta/mu-opioid, duplicates, 10 µM (AID 2426;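 active = fluorescence ratio normalized to control raised more than 50% in primary screen plus both repeat runs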;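 for activation: percent rise of integrated ratio over buffer wells lacking compound which define 0%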). To be noted: Fluo4 calcium fluorescence, at 10 µM; hits give high values.
For test [2], the system named is transient receptor potential cation channel C4 beta (TRPC4), mouse. Kind of test: activators of mouse TRPC4 channel, confirmation, cell-based, second round, Fluo4, HEK293 TRPC4beta/mu-opioid, 1 µM (AID 2461;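 active = primary screen active and over 50% activation in each of two duplicate runs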;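 for activation: 0% = wells without test compound as baseline of integrated fluorescence ratio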). To be noted: Fluo4 calcium fluorescence, at 1 µM; hits give high values.
Test [3] deals with TRPC4 (transient receptor potential cation channel C4 beta), mouse. Kind of test: positive allosteric modulators of mouse TRPC4, confirmation, cell-based, second round, Fluo-4, HEK293 TRPC4beta/mu-opioid, 1 µM (AID 2554;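 active = primary screen hit whose fluorescence ratio, in both repeats, exceeds the weak agonist control mean by 3 SD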). To be noted: DAMGO EC20, Fluo-4 calcium flux, at 1 µM; hits give high values.
Test [4] deals with TRPC4 beta (transient receptor potential cation channel C4), mouse. In words: positive allosteric modulators of mouse TRPC4, confirmation, cell-based, Fluo-4, HEK293 TRPC4beta/mu-opioid (AID 2555;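 active = primary screen hit whose calcium fluorescence ratio, in both repeats, exceeds the weak agonist control mean by 3 SD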). To be noted: DAMGO EC20, Fluo-4 calcium flux, at 10 µM; hits give high values. For orientation: Calcium flux is commonly read through the fluorescence of an indicator in the cells.
The target of test [5] is Short transient receptor potential channel 4 (Mus musculus) (UniProt Q9QUQ5). Kind of test: inhibitors of mouse TRPC4 channel, confirmation, cell-based, Fluo4, HEK293 TRPC4beta/mu-opioid (AID 2636). To be noted: DAMGO, Fluo4 calcium flux, at 10 µM; hits give high values.
Short transient receptor potential channel 4 (Mus musculus), sequence (Q9QUQ5 whole entry, looked up): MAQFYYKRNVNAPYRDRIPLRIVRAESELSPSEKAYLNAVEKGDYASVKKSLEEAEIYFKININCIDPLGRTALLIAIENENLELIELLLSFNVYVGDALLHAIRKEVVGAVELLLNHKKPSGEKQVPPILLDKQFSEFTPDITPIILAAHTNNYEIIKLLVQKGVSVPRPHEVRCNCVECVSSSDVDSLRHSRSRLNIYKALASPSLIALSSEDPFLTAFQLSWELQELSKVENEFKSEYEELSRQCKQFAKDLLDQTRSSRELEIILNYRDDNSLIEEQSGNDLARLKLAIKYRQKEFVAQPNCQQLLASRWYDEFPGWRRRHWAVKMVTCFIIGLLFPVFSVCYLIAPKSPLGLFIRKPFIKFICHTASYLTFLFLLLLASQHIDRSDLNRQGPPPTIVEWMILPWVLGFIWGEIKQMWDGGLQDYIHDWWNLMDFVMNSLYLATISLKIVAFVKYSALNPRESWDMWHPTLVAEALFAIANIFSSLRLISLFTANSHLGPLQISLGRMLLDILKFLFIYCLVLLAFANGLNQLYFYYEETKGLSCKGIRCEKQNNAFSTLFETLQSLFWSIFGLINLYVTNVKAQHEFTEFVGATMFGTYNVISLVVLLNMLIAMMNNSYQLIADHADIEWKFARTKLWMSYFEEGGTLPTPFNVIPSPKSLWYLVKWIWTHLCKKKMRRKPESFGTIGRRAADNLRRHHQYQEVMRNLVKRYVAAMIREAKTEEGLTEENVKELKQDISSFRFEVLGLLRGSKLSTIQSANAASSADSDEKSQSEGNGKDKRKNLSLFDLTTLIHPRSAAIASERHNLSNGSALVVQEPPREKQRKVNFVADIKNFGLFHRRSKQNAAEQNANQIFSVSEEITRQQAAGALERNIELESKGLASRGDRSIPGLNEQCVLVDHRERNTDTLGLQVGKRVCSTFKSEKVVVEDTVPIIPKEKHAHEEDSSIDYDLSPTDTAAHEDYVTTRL
The target is the same in test [6]. In words: inhibitors of mouse TRPC4 channel, confirmation, cell-based, second round, Fluo4, HEK293 TRPC4beta/mu-opioid, 1 µM (AID 2637;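 active = calcium signal ratio cut to more than 3 SD under the fully stimulated control mean yet still positive, in both repeats and the primary screen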). To be noted: Fluo4 calcium flux, DAMGO, at 1 µM; hits give high values.
The target is the same in test [7]. Kind of test: TRPC4 positive allosteric modulators, dose response, cell-based, HEK293 TRPC4/mu-opioid, Fluo-4 calcium, EC20 DAMGO (AID 434941;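 active = earlier screen potentiator hit that boosts the TRPC4 ion channel at some dose, with a dose response; inactive = no potentiation, no dose response, or not a prior hit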;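 note: calcium entry triggered by an EC20 dose of DAMGO at the co-expressed mu-opioid receptor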).
For test [8] the target is unchanged. In words: mouse TRPC4 channel inhibitors, dose response, cell-based, HEK293 TRPC4/mu-opioid, Fluo-4 calcium (AID 434942;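 active = primary screen inhibitor hit that blocks the TRPC4 channel at some tested dose, yielding a dose curve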).
Test [9] deals with Short transient receptor potential channel 6 (Mus musculus) (UniProt Q61143). In words: inhibition of mouse TRPC6 channel, confirmation, selectivity assay for TRPC4 inhibitor project, cell-based, HEK293, membrane potential dye, duplicate (AID 434948;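 active = active in primary screen and both duplicates, each dropping signal beyond three positive-control SD with fluorescence still positive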). To be noted: HEK293 TRPC6, membrane potential dye fluorescence, at 10 µM, stimulated with maximal-effect acetylcholine; hits give high values.
Short transient receptor potential channel 6 (Mus musculus), sequence (Q61143 whole entry, looked up): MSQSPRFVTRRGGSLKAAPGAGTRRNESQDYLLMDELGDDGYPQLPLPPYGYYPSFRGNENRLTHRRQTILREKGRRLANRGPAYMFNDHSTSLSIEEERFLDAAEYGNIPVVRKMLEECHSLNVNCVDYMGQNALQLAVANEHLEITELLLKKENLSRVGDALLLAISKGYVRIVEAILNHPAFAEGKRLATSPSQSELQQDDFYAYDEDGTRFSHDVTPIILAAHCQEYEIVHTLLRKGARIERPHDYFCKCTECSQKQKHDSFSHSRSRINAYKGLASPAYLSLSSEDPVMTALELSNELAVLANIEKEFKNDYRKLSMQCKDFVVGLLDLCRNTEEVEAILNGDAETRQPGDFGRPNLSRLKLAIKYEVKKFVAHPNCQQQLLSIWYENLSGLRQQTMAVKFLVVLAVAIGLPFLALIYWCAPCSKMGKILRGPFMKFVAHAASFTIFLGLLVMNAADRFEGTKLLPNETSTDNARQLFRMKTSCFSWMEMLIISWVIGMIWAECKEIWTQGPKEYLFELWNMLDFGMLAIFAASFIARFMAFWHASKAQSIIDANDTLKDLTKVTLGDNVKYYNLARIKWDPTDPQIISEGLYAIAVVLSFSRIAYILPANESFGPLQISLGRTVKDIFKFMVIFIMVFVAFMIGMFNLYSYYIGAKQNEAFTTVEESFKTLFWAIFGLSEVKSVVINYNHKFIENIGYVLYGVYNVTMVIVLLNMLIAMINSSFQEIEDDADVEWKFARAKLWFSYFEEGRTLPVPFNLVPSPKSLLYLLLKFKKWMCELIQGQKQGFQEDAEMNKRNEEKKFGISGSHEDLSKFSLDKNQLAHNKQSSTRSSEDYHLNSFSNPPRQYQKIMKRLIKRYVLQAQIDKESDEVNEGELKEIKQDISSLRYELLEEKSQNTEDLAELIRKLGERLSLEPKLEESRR

Test [10] has the same target. Kind of test: activation of mouse TRPC6 channel, confirmation, selectivity assay for TRPC4 activator project, cell-based, HEK293, membrane potential dye, duplicate (AID 434950;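 active = membrane potential signal rise above negative control mean plus 3 SD in both duplicates, also active in the earlier TRPC4 screen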;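 for activation: 0% = buffer only wells and 100% = acetylcholine maximal-effect wells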). To be noted: HEK293 TRPC6, membrane potential fluorescence, at 10 µM; hits give high values.
The target is the same in test [11]. Kind of test: TRPC6 potentiation by TRPC4 potentiator hits, confirmation, selectivity assay for TRPC4 potentiator project, HEK293 cells, membrane potential dye, duplicate (AID 434952;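 active = compound raising the membrane signal above positive-control mean plus 3 SD in both repeats, and a primary screen hit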). To be noted: HEK293 TRPC6, membrane potential dye fluorescence, at 10 µM, maximal acetylcholine added after compound; hits give high values.
Test [12] addresses Short transient receptor potential channel 4 (Mus musculus) (UniProt Q9QUQ5). In words: calcium flux activators in TRPC4/5HT1a cells, counter-screen for TRPC4 activator project, cell-based, second counter screen, HEK293 TRPC4/5HT1a, Fluo-4 (AID 434977;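 active = calcium signal rise above buffer-control mean plus 5 SD in both duplicates, and also a hit in the primary screen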;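 for activation: plate controls were assay buffer for no effect and maximal serotonin response for full effect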). To be noted: Fluo-4 calcium flux, at 10 µM; hits give high values.
A short description of test [13]: calcium flux inhibitors in TRPC4/5HT1a cells, confirmation, counter-screen for TRPC4 inhibitor project, cell-based, second counter screen, HEK293 TRPC4/5HT1a, Fluo-4 (AID 434978;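 active = primary screen active whose calcium signal fell more than 3 SD beyond the full-serotonin control mean in both duplicate plates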;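 note: serotonin given first at submaximal then at maximal dose after compound preincubation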). To be noted: Fluo-4 calcium flux, at 10 µM, serotonin added to trigger calcium flux; hits give high values.
Test [14] has as its system TRPC4 (mouse), co-expressed with 5HT1a in HEK293. In words: calcium flux potentiators in TRPC4/5HT1a cells, confirmation, counter-screen for TRPC4 potentiator project, cell-based, second counter screen, HEK293 TRPC4/5HT1a, Fluo-4 (AID 434979;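 active = signal rise over 3 SD above mean of control wells given weak agonist, in both repeats and first screen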). To be noted: Fluo-4 calcium flux, at 10 µM, serotonin added at its EC20 dose; hits give high values.
Test [15] in a line: calcium flux activation in mu-opioid HEK293 cells, confirmation, counter-screen for TRPC4 activator project, cell-based, HEK293 mu-opioid receptor line (AID 449723;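 active = hit in primary screen, with calcium signal over 5 SD above buffer well mean in both duplicates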;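 note: counter screen cells carry the mu-opioid receptor alone and lack TRPC4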). To be noted: Fluo-4 calcium fluorescence, at 10 µM; hits give high values.
Test [16] in a line: calcium flux enhancement in mu-opioid HEK293 cells, confirmation, counter-screen for TRPC4 allosteric potentiator project, cell-based, HEK293 mu-opioid receptor line (AID 449724;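 active = calcium signal rise more than 3 SD above the low-dose agonist control mean, in both duplicate plates and the primary screen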;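 note: HEK293 cells carrying mu-opioid receptor only with no TRPC4 channel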). To be noted: Fluo-4 calcium flux, at 10 µM, compound added before EC20 DAMGO stimulus; hits give high values.

SMILES strings stand for the structures. Values joined by “and” are separate entries in the source; they are usually repeats but may differ in a detail not shown here. Identical values can stand only once. For some assays here: Results with a measured potency or affinity are listed apart. Active and inactive are the calls of the source.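 Rule for the calls, unless noted: active = calcium signal cut by more than 3 SD below the full-agonist control yet still positive, in both repeats and the earlier primary screen; inactive = the rest.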

Regarding `NC1=NC2(CCN(Cc3ccccc3)CC2)n2c(nc3ccccc32)N1`, the activation in test [1] was 54% (active). The result in [2], in test [3], in test [4], in [5], in [6] and in [7] was inactive. Further, the outcome in test [8], in test [9], in test [10], in test [11], in test [12] and in [13] was inactive. Also, the result in test [14], in test [15] and in [16] was inactive.

`O=C(COc1cc(Cl)c(Cl)cc1Cl)NCCc1ccccn1`: the activation in test [1] was 60% (active); in [10] it was 53.5% (active); in test [12] it was 12.5% (active). For the same compound, the outcome in [2], in test [3], in test [4], in test [5], in [6] and in test [7] was inactive. Further, the result in test [8], in test [9], in [11], in test [13], in test [14] and in test [15] was inactive. Also, the outcome in [16] was inactive.

`CC(Nc1nc(N2CCNCC2)nc2ccccc12)c1ccccc1` (centres undefined): the result in [1], in test [2], in test [3], in [4], in test [5] and in test [6] was inactive. In addition, the result in test [7], in [8], in [9], in [10], in [11] and in test [13] was inactive. In addition, the outcome in test [14], in [15] and in test [16] was inactive. In addition, the activation in test [12] is 16.7% (active).

In the case of `CN(CCOc1ccc(Br)cc1)CC(O)c1ccccc1` (centres undefined), the activation in test [1] is 71% (active); in test [10], 41.5% (active); in test [12] it was 12.6% (active). In addition, the outcome in [2], in test [3], in test [4], in test [5], in [6] and in [7] was inactive. The result in test [8], in [9], in [11], in test [13], in [14] and in test [15] was inactive. For the same compound, the outcome in [16] was inactive.

For `CN(C)C(CNC(=O)c1ccc2nc[nH]c2c1)c1ccccc1` (centres undefined), the activation in test [1] is 145% (active). Moreover, the outcome in [2], in [3], in test [4], in [5], in test [6] and in test [7] was inactive. The result in test [8], in [9], in test [10], in test [11], in [12] and in [13] was inactive. In addition, the outcome in test [14], in [15] and in [16] was inactive.

`O=c1c(Cc2ccc(F)cc2)c(O)ccn1CCc1cnc[nH]1`: the activation is 112% (active) in [1] and 29% (active) in test [12]. Also, the outcome in [2], in test [3], in test [4], in test [5], in [6] and in test [7] was inactive. Besides, the outcome in [8], in test [9], in [10], in [11], in test [13] and in [14] was inactive. Besides, the result in [15] and in test [16] was inactive.

Take `Cc1sc(NC(=O)c2ccccc2)c(C(=O)NCCN(C)C)c1C`: the values for the activation in test [1] and in [12] were 128% (active) and 12.1% (active), respectively. For the same compound, the result in [2], in [3], in test [4], in test [5], in test [6] and in test [7] was inactive. The result in test [8], in test [9], in [10], in test [11], in [13] and in test [14] was inactive. Further, the result in test [15] and in test [16] was inactive.

Regarding `CN(C)C(CNc1ccc(C(F)(F)F)cn1)c1ccccc1` (centres undefined), the activation in test [1] is 135% (active); in [10], 32% (active); in test [12], 5.53% (active). For the same compound, the outcome in [2], in test [3], in test [4], in test [5], in [6] and in [7] was inactive. The result in [8], in [9], in test [11], in [13], in test [14] and in [15] was inactive. In addition, in [16], the outcome was inactive.

Take `COc1ccc(C(CNC(=O)CSc2ccccc2C)N(C)C)cc1` (centres undefined): the figures for the activation in test [1], in test [2] and in test [10] were 74% (active), 73% (active) and 55% (active), respectively. In addition, the result in [3], in [4], in test [5], in [6], in test [7] and in test [8] was inactive. The call in test [9], in test [11], in test [12], in test [13], in test [14] and in [15] was inactive. Besides, in test [16], the outcome was inactive.

For the compound `CN(CCc1ccccn1)C(=S)Nc1cccc(S(=O)(=O)N(C)C)c1`, the activation is 111% (active) in test [1] and 53.6% (active) in [12]. In addition, the result in test [2], in test [3], in [4], in test [5], in test [6] and in test [7] was inactive. Also, the outcome in test [8], in test [9], in [10], in test [11], in test [13] and in test [14] was inactive. In addition, the outcome in test [15] and in test [16] was inactive.

With `Cc1ccc(C)c(-n2cc(CNCCCn3cccn3)c(-c3ccccc3)n2)c1`, the activation is 288% (active) in test [1], 129% (active) in [2], 48.5% (active) in test [10] and 29.9% (active) in test [12]. In addition, the outcome in test [3], in [4], in [5], in [6], in test [7] and in [8] was inactive. Moreover, the call in test [9], in test [11], in [13], in test [14], in test [15] and in test [16] was inactive.

Turning to `CCN1CCN(c2ccc(S(=O)(=O)N3CCCCC3)cc2NC(=O)c2cccc(Cl)c2)CC1`, the activation in test [1] was 63% (active); in test [12] it was 17.8% (active). Also, the outcome in [2], in test [5], in test [6], in [7], in test [8] and in test [9] was inactive. Further, the call in test [10], in test [11], in [13], in test [15] and in test [16] was inactive. Besides, the potentiation in test [3] was 9% (active); in [4], 7% (active); in test [14], 14.7% (active).

As for `CC(=O)OCC[N+](C)(C)C`, the activation in test [1] is 128% (active) and 146% (active); in [2], 81% (active) and 93% (active); in [10], 91.5% (active) and 116% (active); in [12] it was 110% (active) and 105% (active); in [15] it was 101% (active) and 102% (active). Moreover, the result in test [3], in test [4], in test [5], in test [6], in test [7] and in [8] was inactive. The compound was called inactive in [9], in test [11], in test [13], in test [14] and in test [16].

For the compound `Cc1ccccc1Cn1c(CN2CCc3ccccc3C2)nc2c1c(=O)n(C)c(=O)n2C`, the activation was 163% (active) in test [1] and 71% (active) in [10]. For the same compound, the result in test [2], in test [5], in test [6], in test [7], in test [8] and in test [9] was inactive. For the same compound, the result in test [11], in test [12], in [13], in test [15] and in test [16] was inactive. Further, the values for the potentiation in [3], in [4] and in [14] were 6% (active), 46% (active) and 88.5% (active), respectively.
